According to the supplement of paper PMC8728848:
Many of the other results were omitted from the sample, so the strongest signals are more common in it than they were.

What was measured:
Test in all cases: glycan array binding signal (z-score within array); higher = stronger binding
Settings in all cases: glycan notation: IUPAC condensed, linker removed
[1] = target: Fuc(a1-2)Gal(b1-3)GlcNAc(b1-2)Man(a1-3)[Fuc(a1-2)Gal(b1-3)GlcNAc(b1-2)Man(a1-6)]Man(b1-4)GlcNAc(b1-4)[Fuc(a1-6)]GlcNAc
Procedure, shortened: (§1)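 Arrays were curated from the Consortium for Functional Glycomics database, 3228 in total, and kept only where the protein sequence was available. Binding is expressed as a within-array Z-score. This score was averaged across arrays of the same protein sequence at different concentrations or buffers and across linkers, and negative values can be read as non-binding.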

[2] = target: Fuc(a1-2)Gal(b1-3)GlcNAc(b1-3)[Fuc(a1-2)Gal(b1-3)GlcNAc(b1-6)]GalNAc
Procedure, shortened: as §1

[3] = target: Fuc(a1-2)Gal(b1-3)GlcNAc(b1-3)[Gal(b1-4)GlcNAc(b1-6)]Gal(b1-4)Glc
Procedure, shortened: as §1

[4] = target: Fuc(a1-2)Gal(b1-3)GlcNAc(b1-3)[Neu5Ac(a2-6)Gal(b1-4)GlcNAc(b1-6)]Gal(b1-4)Glc
Procedure, shortened: as §1

[5] = target: Fuc(a1-2)Gal(b1-3)[Fuc(a1-4)]GlcNAc(b1-2)Man(a1-3)[Fuc(a1-2)Gal(b1-3)[Fuc(a1-4)]GlcNAc(b1-2)Man(a1-3)]Man(b1-4)GlcNAc(b1-4)GlcNAc
Procedure, shortened: as §1

[6] = target: Fuc(a1-2)Gal(b1-4)[Fuc(a1-3)]GlcNAc(b1-3)[Neu5Ac(a2-6)Gal(b1-4)GlcNAc(b1-6)]Gal(b1-4)Glc
Procedure, shortened: as §1

[7] = target: Fuc(a1-2)[Gal(a1-3)]Gal(b1-3)GalNAc(b1-3)Gal(a1-4)Gal(b1-4)Glc
Procedure, shortened: as §1

[8] = target: Fuc(a1-2)[Gal(a1-3)]Gal(b1-4)GlcNAc(b1-2)Man(a1-3)[Fuc(a1-2)[Gal(a1-3)]Gal(b1-4)GlcNAc(b1-2)Man(a1-6)]Man(b1-4)GlcNAc(b1-4)GlcNAc
Procedure, shortened: as §1

[9] = target: Fuc(a1-2)[Gal(a1-3)]Gal(b1-4)GlcNAc(b1-3)[Fuc(a1-2)[Gal(a1-3)]Gal(b1-4)GlcNAc(b1-6)]GalNAc
Procedure, shortened: as §1

[10] = target: Fuc(a1-2)[GalNAc(a1-3)]Gal(b1-4)GlcNAc(b1-2)Man
Procedure, shortened: as §1

[11] = target: Fuc(a1-2)[GalNAc(a1-3)]Gal(b1-4)GlcNAc(b1-3)Gal(b1-4)GlcNAc(b1-3)Gal(b1-4)GlcNAc
Procedure, shortened: as §1

[12] = target: Fuc(a1-3)[Gal(b1-4)]GlcNAc(b1-2)Man
Procedure, shortened: as §1

[13] = target: Fuc(a1-3)[Gal(b1-4)]GlcNAc(b1-2)Man(a1-3)[Fuc(a1-3)[Gal(b1-4)]GlcNAc(b1-2)Man(a1-6)]Man(b1-4)GlcNAc(b1-4)[Fuc(a1-6)]GlcNAc
Procedure, shortened: as §1

[14] = target: Fuc(a1-3)[Gal(b1-4)]GlcNAc(b1-3)Gal(b1-3)[Fuc(a1-4)]GlcNAc
Procedure, shortened: as §1

[15] = target: Fuc(a1-3)[Gal3S(b1-4)]Glc
Procedure, shortened: as §1

[16] = target: Gal(a1-2)Gal
Procedure, shortened: as §1

[17] = target: Gal(a1-3)Gal(b1-3)GlcNAc(b1-2)Man(a1-3)[Gal(a1-3)Gal(b1-3)GlcNAc(b1-2)Man(a1-6)]Man(b1-4)GlcNAc(b1-4)GlcNAc
Procedure, shortened: as §1

[18] = target: Gal(a1-3)Gal(b1-3)GlcNAc(b1-6)GalNAc
Procedure, shortened: as §1

[19] = target: Gal(b1-3)GalNAc(b1-3)Gal
Procedure, shortened: as §1

[20] = target: Gal(b1-3)GlcNAc(b1-2)Man(a1-3)[Gal(b1-3)GlcNAc(b1-2)Man(a1-6)]Man(b1-4)GlcNAc(b1-4)[Fuc(a1-6)]GlcNAc
Procedure, shortened: as §1

[21] = target: Gal(b1-3)GlcNAc(b1-3)Gal(b1-4)GlcNAc
Procedure, shortened: as §1

[22] = target: Gal(b1-3)GlcNAc(b1-6)[Gal(b1-3)]GalNAc
Procedure, shortened: as §1

[23] = target: Gal(b1-3)GlcNAc6S
Procedure, shortened: as §1

[24] = target: Gal(b1-4)GalNAc(a1-3)[Fuc(a1-2)]Gal(b1-4)GlcNAc
Procedure, shortened: as §1

[25] = target: Gal(b1-4)GlcNAc(b1-2)Man(a1-3)[Gal(b1-4)GlcNAc(b1-2)Man(a1-6)]Man(b1-4)GlcNAc(b1-4)[Fuc(a1-6)]GlcNAc
Procedure, shortened: as §1

[26] = target: Gal(b1-4)GlcNAc(b1-2)Man(a1-3)[Man(a1-6)]Man(b1-4)GlcNAc(b1-4)GlcNAc
Procedure, shortened: as §1

[27] = target: Gal(b1-4)GlcNAc(b1-3)Gal(b1-3)GlcNAc
Procedure, shortened: as §1

[28] = target: Gal(b1-4)GlcNAc(b1-3)Gal(b1-4)GlcNAc(b1-3)Gal(b1-4)GlcNAc(b1-2)Man(a1-3)[Gal(b1-4)GlcNAc(b1-3)Gal(b1-4)GlcNAc(b1-3)Gal(b1-4)GlcNAc(b1-2)Man(a1-6)]Man(b1-4)GlcNAc(b1-4)[Fuc(a1-6)]GlcNAc
Procedure, shortened: as §1

B1: GS7807G-bfa-506-18-506 (Bacteroides fragilis) (protein)
chain: ASCDKFDEINTDPDATTKVTSSLLATGLLLDITSSSASKSFIYDELLAKQMAWGESMEDYQYNVFGRSGFGGYTTLINAQKMVESVSDDNVNAYDGLAHFIKAYKIFYMSMEMGDLPYEEALQGELGLVRPKYNTQKEVMNFILSDLETAYELFSTAKDFDGDPILGGSISKWKKATTAFQLKVLMHLSKKESDADLKVKERFARIVASGSLMESNEDNLQMKYADKANTVYPFHNTNTKHAGYAMLSTMLIDKFKATGDIRMFYYAKPAKAKLNEGVTADSWDAYIGTDPSLPFEQIEKAYATEQYSGFNARYTDYPSGEPVVRLGYAEQNFILAEAAVRGWISGDASAYYKKAIRAHMEFIASNTPDEEVYHHGHPITEEAIAAFLETPAIQLSGEKEEDIEKILTQRYLASFMQHPYDVYYDYRRTGYPVLPINPATNRNTMNDRLPMRWMYPKSESDYNLEHQNEALERQFGGVDDVNKLMWILQ
glycan array binding signal (z-score) [1]: 0.142
glycan array binding signal (z-score) [2]: 3.91
glycan array binding signal (z-score) [3]: 0.516
glycan array binding signal (z-score) [4]: -0.857
glycan array binding signal (z-score) [5]: 0.421
glycan array binding signal (z-score) [6]: -0.781
glycan array binding signal (z-score) [7]: -0.536
glycan array binding signal (z-score) [8]: 3.93
glycan array binding signal (z-score) [9]: 0.293
glycan array binding signal (z-score) [10]: -0.111
glycan array binding signal (z-score) [11]: -0.91
glycan array binding signal (z-score) [12]: 0.315
glycan array binding signal (z-score) [13]: 1.51
glycan array binding signal (z-score) [14]: -0.716
glycan array binding signal (z-score) [15]: -0.945
glycan array binding signal (z-score) [16]: -0.863
glycan array binding signal (z-score) [17]: 4.66
glycan array binding signal (z-score) [18]: 1.31
glycan array binding signal (z-score) [19]: -0.588
glycan array binding signal (z-score) [20]: 2.73
glycan array binding signal (z-score) [21]: -0.493
glycan array binding signal (z-score) [22]: -0.028
glycan array binding signal (z-score) [23]: 0.702
glycan array binding signal (z-score) [24]: -0.448
glycan array binding signal (z-score) [25]: 2.53
glycan array binding signal (z-score) [26]: 1.4
glycan array binding signal (z-score) [27]: 0.201
glycan array binding signal (z-score) [28]: 5.99
